{"source": "ChEMBL document CHEMBL3988442", "about": "“University of Dundee, Small-Polar-MMV Screening Library” (2021)", "test_system": "Leishmania donovani", "assay": "Leishmania intramacrophage assay", "type": "functional, organism-based", "set-up": "scale not given: in the data most compounds retested in dose-response had high values", "note": "Hit rate of the full screen: of about 69,000 compounds, about 1,000 (1.4%) showed an effect of 50% or more. The sample as a whole holds a higher share of strong results than the screen did."}
{"smiles": "CC(C)(O)CNc1ccc(C#N)c(C(F)(F)F)c1", "values": [{"measurement": "Percent Effect", "setting": "30.3 µM, […]", "value": 100.1, "unit": "%"}]}
{"smiles": "CN(C)c1nccc(N2CCO[C@H]3CN(Cc4ccco4)C[C@H]32)n1", "values": [{"measurement": "Percent Effect", "setting": "30.3 µM, […]", "value": 57.89, "unit": "%"}]}
{"smiles": "O=C(N1CCOCC1)[C@@]12CCO[C@@H]1CCN(Cc1ccncc1)C2.O=C(O)C(F)(F)F.O=C(O)C(F)(F)F", "values": [{"measurement": "Percent Effect", "setting": "30.3 µM, […]", "value": 2.48, "unit": "%"}]}
{"smiles": "CN1C[C@H](NC(=O)c2cscn2)[C@@H]2OCCC[C@@H]21.O=C(O)C(F)(F)F", "values": [{"measurement": "Percent Effect", "setting": "30.3 µM, […]", "value": 54.94, "unit": "%"}]}
{"smiles": "Cc1c(C2N3C[C@]4(C)CN2C[C@](C)(C3)C4=O)[nH]c(=O)[nH]c1=O", "note": "(some centres undefined)", "values": [{"measurement": "Percent Effect", "setting": "30.3 µM, […]", "value": 18.9, "unit": "%"}]}
{"smiles": "Cc1cc(CN2CC[C@@H]3O[C@@H](c4nnc(C)o4)C[C@H]3C2)no1", "values": [{"measurement": "Percent Effect", "setting": "30.3 µM, […]", "value": 55.35, "unit": "%"}]}
{"smiles": "Cc1ccc(CN2C[C@@H]3CCN(Cc4ccncc4)C(=O)[C@H]3C2)s1.O=C(O)C(F)(F)F.O=C(O)C(F)(F)F", "values": [{"measurement": "Percent Effect", "setting": "30.3 µM, […]", "value": 7.943, "unit": "%"}]}
{"smiles": "CCc1c(C)[nH]c(C2(N)CCCC2)nc1=O.Cl", "values": [{"measurement": "Percent Effect", "setting": "30.3 µM, […]", "value": 9.424, "unit": "%"}]}
{"smiles": "Cl.O=C1CC2(CCCNC2)C(=O)N1Cc1ccccc1", "note": "(centres undefined)", "values": [{"measurement": "Percent Effect", "setting": "30 µM, 30.03 µM", "value": 10.36, "unit": "%"}]}
{"smiles": "O=C(O)C(F)(F)F.c1ccc(NC[C@@H]2CCC[C@@H]3CN(Cc4cccnc4)C[C@@H]32)nc1", "values": [{"measurement": "Percent Effect", "setting": "30.3 µM, […]", "value": 38.85, "unit": "%"}]}
{"smiles": "CN1[C@H]2CC[C@@H]1CN(c1cc(Sc3cccs3)nc(N)n1)CC2", "values": [{"measurement": "Percent Effect", "setting": "30.3 µM, […]", "value": 2.015, "unit": "%"}]}
{"smiles": "COCC1CC2(CCN(Cc3cccnc3)CC2)CN1C(C)C", "note": "(centres undefined)", "values": [{"measurement": "Percent Effect", "setting": "30.3 µM, […]", "value": 20.26, "unit": "%"}]}
{"smiles": "Cl.Cl.NCC1[C@H]2CN(CCc3ccccc3)C[C@@H]12", "note": "(some centres undefined)", "values": [{"measurement": "Percent Effect", "setting": "30 µM, 30.03 µM", "value": 31.54, "unit": "%"}]}
{"smiles": "Cl.O=C(N[C@H]1CN[C@H]2CCCO[C@H]21)c1cscn1", "values": [{"measurement": "Percent Effect", "setting": "30 µM, 30.03 µM", "value": 25.22, "unit": "%"}]}
{"smiles": "O=C(O)C(F)(F)F.O=C(O)C(F)(F)F.O=C(O)C(F)(F)F.c1ccc(CO[C@@H]2CN(Cc3cccnc3)[C@@H]3COC[C@@H]32)nc1", "values": [{"measurement": "Percent Effect", "setting": "30.3 µM, […]", "value": -0.4082, "unit": "%"}]}
{"smiles": "Cc1noc(C)c1CN1C[C@H]2CN(Cc3cccc(F)c3)C[C@H]2C1.O=C(O)C(F)(F)F.O=C(O)C(F)(F)F", "values": [{"measurement": "Percent Effect", "setting": "30.3 µM, […]", "value": 50.84, "unit": "%"}]}
{"smiles": "COCC1CC2(CCN(c3cc(OC)ncn3)CC2)CN1C(C)C.O=C(O)C(F)(F)F", "note": "(centres undefined)", "values": [{"measurement": "Percent Effect", "setting": "30.3 µM, […]", "value": 17.84, "unit": "%"}]}
{"smiles": "Fc1cnc(N2CCO[C@H]3CN(CC4CCCCC4)C[C@H]32)nc1.O=C(O)C(F)(F)F", "values": [{"measurement": "Percent Effect", "setting": "30.3 µM, […]", "value": -16.59, "unit": "%"}]}
{"smiles": "Cn1nc(CN2CCCCC(N)C2)c2c(Cl)cccc21", "note": "(centres undefined)", "values": [{"measurement": "Percent Effect", "setting": "30.3 µM, […]", "value": 74.89, "unit": "%"}]}
{"smiles": "N#Cc1ccc(NC2CCN(c3ncccn3)CC2)cc1Cl", "values": [{"measurement": "Percent Effect", "setting": "30.3 µM, […]", "value": -22.27, "unit": "%"}]}
{"smiles": "COc1ncccc1CN1C[C@H]2CCN(C(C)C)C[C@H]2C1.O=C(O)C(F)(F)F.O=C(O)C(F)(F)F", "values": [{"measurement": "Percent Effect", "setting": "30.3 µM, […]", "value": -4.656, "unit": "%"}]}
{"smiles": "Cc1cccc(CN2C[C@H](OCc3ccccn3)[C@H]3COC[C@H]32)n1.O=C(O)C(F)(F)F.O=C(O)C(F)(F)F", "values": [{"measurement": "Percent Effect", "setting": "30.3 µM, […]", "value": 10.8, "unit": "%"}]}
{"smiles": "Fc1cccnc1O[C@@H]1CN(Cc2ccco2)[C@@H]2CCCO[C@@H]21.O=C(O)C(F)(F)F.O=C(O)C(F)(F)F", "values": [{"measurement": "Percent Effect", "setting": "30.3 µM, […]", "value": 0.2133, "unit": "%"}]}
{"smiles": "O=C(O)C(F)(F)F.O=C(O)C(F)(F)F.O=C(O)C(F)(F)F.c1cncc(CN2CCO[C@H]3[C@H](OCCN4CCCC4)CC[C@@H]32)c1", "values": [{"measurement": "Percent Effect", "setting": "30.3 µM, […]", "value": -1.777, "unit": "%"}]}
{"smiles": "Fc1cccc(CN2C[C@@H]3CN(c4ncccn4)C[C@@H]3C2)c1.O=C(O)C(F)(F)F.O=C(O)C(F)(F)F", "values": [{"measurement": "Percent Effect", "setting": "30.3 µM, […]", "value": 8.696, "unit": "%"}]}
{"smiles": "O=C(O)C(F)(F)F.O=C(O)C(F)(F)F.c1cncc(OC[C@]23COC[C@H]2CN(C2CCC2)C3)c1", "values": [{"measurement": "Percent Effect", "setting": "30.3 µM, […]", "value": 24.17, "unit": "%"}]}
{"smiles": "CC(C)NC(=O)[C@@H]1C[C@H]2NCC[C@H]2O1.Cl", "values": [{"measurement": "Percent Effect", "setting": "30.3 µM, […]", "value": 56.79, "unit": "%"}]}
{"smiles": "Fc1ccc(CN2C[C@@H](OCc3ccccn3)[C@H]3COC[C@H]32)cc1.O=C(O)C(F)(F)F.O=C(O)C(F)(F)F", "values": [{"measurement": "Percent Effect", "setting": "30.3 µM, […]", "value": 38.45, "unit": "%"}]}
{"smiles": "O=C(C[C@@H]1COC[C@H]2CN(CC3CC3)C[C@@H]12)NCc1cccnc1.O=C(O)C(F)(F)F.O=C(O)C(F)(F)F", "values": [{"measurement": "Percent Effect", "setting": "30.3 µM, […]", "value": 54.71, "unit": "%"}]}
{"smiles": "CCCc1nc2c(c(C)c(C)n2CCN(C)C)c(N)c1CC", "values": [{"measurement": "Percent Effect", "setting": "30.3 µM, […]", "value": 99.96, "unit": "%"}]}
{"smiles": "O=C(N[C@@H]1CN[C@@H]2CCCO[C@@H]21)c1cscn1.O=C(O)C(F)(F)F", "values": [{"measurement": "Percent Effect", "setting": "30.3 µM, […]", "value": 4.147, "unit": "%"}]}
{"smiles": "O=C(O)C(F)(F)F.O=C(O)C(F)(F)F.O=C(O)C(F)(F)F.O=C1C[C@@H]2[C@H](CCN2Cc2ccccn2)N1Cc1ccncc1", "values": [{"measurement": "Percent Effect", "setting": "30.3 µM, […]", "value": 27.44, "unit": "%"}]}
{"smiles": "Fc1cnc(N2CCCC3(CN(Cc4cccs4)CCO3)C2)nc1.O=C(O)C(F)(F)F", "note": "(centres undefined)", "values": [{"measurement": "Percent Effect", "setting": "30.3 µM, […]", "value": -13.69, "unit": "%"}]}
{"smiles": "CNS(=O)(=O)CC(=O)NC(C)Cc1ccccc1Br", "note": "(centres undefined)", "values": [{"measurement": "Percent Effect", "setting": "30.3 µM, […]", "value": 6.804, "unit": "%"}]}
{"smiles": "Cc1nnc([C@H]2C[C@@H]3CCN(Cc4cc(C)on4)C[C@H]3O2)[nH]1", "values": [{"measurement": "Percent Effect", "setting": "30.3 µM, […]", "value": 19.71, "unit": "%"}]}
{"smiles": "COCC(=O)N1CCC2(CCN(Cc3cccnc3)C2)CC1.O=C(O)C(F)(F)F.O=C(O)C(F)(F)F", "values": [{"measurement": "Percent Effect", "setting": "30.3 µM, […]", "value": 22.03, "unit": "%"}]}
{"smiles": "Cc1noc([C@@H]2C[C@H]3OCC[C@H]3N(C(C)C)C2)n1.O=C(O)C(F)(F)F", "values": [{"measurement": "Percent Effect", "setting": "30.3 µM, […]", "value": -1.476, "unit": "%"}]}
{"smiles": "CCCN1CCC[C@]2(CCC(=O)N2Cc2ccncc2)[C@H]1CC.O=C(O)C(F)(F)F.O=C(O)C(F)(F)F", "values": [{"measurement": "Percent Effect", "setting": "30.3 µM, […]", "value": -2.592, "unit": "%"}]}
{"smiles": "O=C(C[C@@H]1COC[C@H]2CN(Cc3cccnc3)C[C@@H]12)N1CCCC1.O=C(O)C(F)(F)F.O=C(O)C(F)(F)F", "values": [{"measurement": "Percent Effect", "setting": "30.3 µM, […]", "value": -30.89, "unit": "%"}]}
